Laboratory results reported in PubChem BioAssay (EPA / NIEHS).
Values joined by “and” are separate entries in the source; they are usually repeats but may differ in a detail not shown here. Equal entries are not always repeated. Inconclusive results are not listed. Some structures have more than one record in an assay (separate samples or runs), and their calls can disagree. Active and inactive are the calls of the source. Rule for the calls, unless noted: active = hit-call score of the fitted dose curve at least 0.9, where 1 is the maximum; inconclusive = response in the unintended direction; inactive = score below 0.9.

Columns and labels:
[1] = BSK_4H_Eotaxin3: BioMAP Diversity Plus: 4H Assay for Eotaxin 3 Biomarker Activity (AID 2283000; active = hit-call score of the fitted dose curve at least 0.9, where 1 is the maximum; inactive = score below 0.9); settings: primary human endothelial cells (HUVEC); actives raise or lower the signal
Method in brief: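 ELISA quantitation of CCL26 (Eotaxin-3) protein from chemically dosed human vascular endothelial cells at 24 h; increases and decreases both scored relative to DMSO-treated baseline.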

[2] = target: human Peroxisome Proliferator-activated Receptor delta (PPARd), PPARD (gene 5467) (UniProt Q03181); experiment: ATG_PPARd_TRANS: Attagene TRANS-FACTORIAL HepG2 Assay for human Peroxisome Proliferator-activated Receptor delta (PPARd) (AID 2283002)
Sequence of human Peroxisome Proliferator-activated Receptor delta (PPARd), PPARD (gene 5467) (Q03181 whole entry, looked up, the tested form may be a part): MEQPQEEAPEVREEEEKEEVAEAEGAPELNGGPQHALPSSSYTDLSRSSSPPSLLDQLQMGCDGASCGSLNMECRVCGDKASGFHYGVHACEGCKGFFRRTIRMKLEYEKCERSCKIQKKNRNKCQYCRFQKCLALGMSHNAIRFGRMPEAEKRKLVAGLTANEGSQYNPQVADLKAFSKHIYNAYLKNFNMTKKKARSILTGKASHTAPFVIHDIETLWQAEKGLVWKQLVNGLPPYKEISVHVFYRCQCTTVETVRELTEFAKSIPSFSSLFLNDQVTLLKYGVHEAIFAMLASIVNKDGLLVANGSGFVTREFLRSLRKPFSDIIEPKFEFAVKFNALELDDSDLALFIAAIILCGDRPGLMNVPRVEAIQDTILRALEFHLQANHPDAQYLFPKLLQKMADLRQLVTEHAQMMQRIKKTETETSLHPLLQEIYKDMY
Method in brief: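 Transient HepG2 transfection (multiple GAL4-UAS RTUs, chimeric receptor-Gal4); 24 h dosing; total RNA → oligo(dT) RT → PCR → 6-FAM primer extension → HpaI cut → CE. Positive direction vs DMSO.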

[3] = read-out: Intercellular Adhesion Molecule 1 (ICAM1), ICAM1 (gene 3383); experiment: BSK_3C_ICAM1: BioMAP Diversity Plus: 3C Assay for Intercellular Adhesion Molecule 1 (ICAM1) Biomarker Activity (AID 2283003; active = hit-call score of the fitted dose curve at least 0.9, where 1 is the maximum; inactive = score below 0.9); settings: primary human endothelial cells (HUVEC); actives raise or lower the signal
Method in brief: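 Chemicals are dosed onto primary human umbilical vein endothelium (3C system). After 24 h, ICAM-1 is measured by ELISA, and responses are fitted bidirectionally relative to DMSO.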

[4] = target: Retinoic acid receptor alpha (Homo sapiens) (UniProt P10276); experiment: ATG_RARa_TRANS: Attagene TRANS-FACTORIAL HepG2 Assay for human Retinoic Acid Receptor alpha (RARa) (AID 2283005)
Sequence of Retinoic acid receptor alpha (Homo sapiens) (P10276 whole entry, looked up, the tested form may be a part): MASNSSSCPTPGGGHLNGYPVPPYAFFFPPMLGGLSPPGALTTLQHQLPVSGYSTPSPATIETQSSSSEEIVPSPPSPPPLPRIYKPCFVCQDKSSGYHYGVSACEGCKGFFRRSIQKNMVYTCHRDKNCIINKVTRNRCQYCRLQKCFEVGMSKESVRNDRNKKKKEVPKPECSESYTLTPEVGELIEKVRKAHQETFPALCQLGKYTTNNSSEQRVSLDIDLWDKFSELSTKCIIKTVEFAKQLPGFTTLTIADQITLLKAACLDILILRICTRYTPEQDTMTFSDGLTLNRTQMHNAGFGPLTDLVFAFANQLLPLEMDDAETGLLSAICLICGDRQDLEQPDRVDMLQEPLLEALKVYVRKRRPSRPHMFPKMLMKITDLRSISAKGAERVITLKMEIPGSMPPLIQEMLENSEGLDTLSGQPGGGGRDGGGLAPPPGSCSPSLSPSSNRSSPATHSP
Method in brief: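 Reporter transcripts, measured by RT-PCR with fluorescent labeling and capillary electrophoresis after 24 h dosing, reflect activity of an exogenous human RARa–GAL4 fusion in transiently transfected HepG2. Fitted for increase relative to DMSO.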

[5] = BSK_3C_Proliferation: Cell Proliferation Assessment in the BioMAP Diversity Plus: 3C Assay (AID 2283006; active = hit-call score of the fitted dose curve at least 0.9, where 1 is the maximum; inactive = score below 0.9;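 for AC50: potency may reflect either rise or fall in cell number versus DMSO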); settings: primary human endothelial cells (HUVEC)
Method in brief: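 Cells (human umbilical vein endothelial, sub-confluent) receive test chemical; after 48 h they are fixed in 10% trichloroacetic acid, stained with 0.1% SRB and read at 560 nm. Activity is referenced to DMSO, fitting increases and decreases.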

[6] = target: Peroxisome proliferator-activated receptor gamma (Homo sapiens) (UniProt P37231); experiment: ATG_PPARg_TRANS: Attagene TRANS-FACTORIAL HepG2 Assay for human Peroxisome Proliferator-activated Receptor-gamma (PPARg) (AID 2283007)
Method in brief: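 After 24 h of chemical exposure, transfected HepG2 cells carrying PPARγ-Gal4 chimera reporter constructs are lysed for RNA. Reporter transcripts are measured by RT-PCR and capillary electrophoresis with fluorescent labelling, and gain of signal is fitted versus DMSO.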

[7] = target: human Retinoic Acid Receptor gamma (RARg), RARG (gene 5916) (UniProt P13631); experiment: ATG_RARg_TRANS: Attagene TRANS-FACTORIAL HepG2 Assay for human Retinoic Acid Receptor gamma (RARg) (AID 2283009)
Sequence of human Retinoic Acid Receptor gamma (RARg), RARG (gene 5916) (P13631 whole entry, looked up, the tested form may be a part): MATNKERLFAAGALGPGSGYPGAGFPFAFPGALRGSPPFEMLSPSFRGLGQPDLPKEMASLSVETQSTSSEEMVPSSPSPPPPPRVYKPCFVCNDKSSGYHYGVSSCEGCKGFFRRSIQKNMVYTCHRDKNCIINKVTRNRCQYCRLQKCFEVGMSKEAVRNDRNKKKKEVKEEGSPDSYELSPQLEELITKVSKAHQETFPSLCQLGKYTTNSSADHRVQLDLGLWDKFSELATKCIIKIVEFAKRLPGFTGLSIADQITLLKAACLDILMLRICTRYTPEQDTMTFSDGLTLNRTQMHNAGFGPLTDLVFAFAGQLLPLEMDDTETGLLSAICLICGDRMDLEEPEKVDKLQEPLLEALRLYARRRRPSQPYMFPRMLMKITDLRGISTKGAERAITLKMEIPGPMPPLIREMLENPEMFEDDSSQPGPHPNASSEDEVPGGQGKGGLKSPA
Method in brief: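 TRANS format measured activity of exogenous NR-GAL4 fusion (RARg) in transfected HepG2 liver cells after 24 h dosing. Induced reporter RNA was detected by RT-PCR/capillary electrophoresis fluorescence, analysed in the positive direction against DMSO.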

[8] = target: human RAR-related Orphan Receptor beta (RORb), RORB (gene 6096) (UniProt Q92753); experiment: ATG_RORb_TRANS: Attagene TRANS-FACTORIAL HepG2 Assay for human RAR-related Orphan Receptor beta (RORb) (AID 2283010)
Sequence of human RAR-related Orphan Receptor beta (RORb), RORB (gene 6096) (Q92753 whole entry, looked up, the tested form may be a part): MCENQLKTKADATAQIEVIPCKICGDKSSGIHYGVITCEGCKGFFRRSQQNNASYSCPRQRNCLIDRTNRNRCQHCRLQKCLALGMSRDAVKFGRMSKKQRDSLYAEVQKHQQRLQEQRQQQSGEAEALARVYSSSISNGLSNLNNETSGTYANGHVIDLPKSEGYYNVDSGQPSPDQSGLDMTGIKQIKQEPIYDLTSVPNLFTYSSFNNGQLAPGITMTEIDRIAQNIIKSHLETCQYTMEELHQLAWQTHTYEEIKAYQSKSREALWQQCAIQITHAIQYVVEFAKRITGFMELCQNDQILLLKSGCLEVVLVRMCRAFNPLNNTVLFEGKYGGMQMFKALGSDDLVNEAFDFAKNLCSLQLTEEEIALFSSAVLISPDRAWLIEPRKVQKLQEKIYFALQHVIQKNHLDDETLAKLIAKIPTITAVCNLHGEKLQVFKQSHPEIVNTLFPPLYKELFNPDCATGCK
Method in brief: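 Transfect HepG2 with multiple GAL4-UAS reporter transcription units; dose chemicals for 24 h; isolate RNA, reverse-transcribe and PCR-amplify reporter sequences; label, digest and resolve fragments by capillary electrophoresis; fit increases relative to DMSO.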

[9] = target: human Retinoid X Receptor beta (RXRb), RXRB (gene 6257) (UniProt P28702); experiment: ATG_RXRb_TRANS: Attagene TRANS-FACTORIAL HepG2 Assay for human Retinoid X Receptor beta (RXRb) (AID 2283013)
Sequence of human Retinoid X Receptor beta (RXRb), RXRB (gene 6257) (P28702 whole entry, looked up, the tested form may be a part): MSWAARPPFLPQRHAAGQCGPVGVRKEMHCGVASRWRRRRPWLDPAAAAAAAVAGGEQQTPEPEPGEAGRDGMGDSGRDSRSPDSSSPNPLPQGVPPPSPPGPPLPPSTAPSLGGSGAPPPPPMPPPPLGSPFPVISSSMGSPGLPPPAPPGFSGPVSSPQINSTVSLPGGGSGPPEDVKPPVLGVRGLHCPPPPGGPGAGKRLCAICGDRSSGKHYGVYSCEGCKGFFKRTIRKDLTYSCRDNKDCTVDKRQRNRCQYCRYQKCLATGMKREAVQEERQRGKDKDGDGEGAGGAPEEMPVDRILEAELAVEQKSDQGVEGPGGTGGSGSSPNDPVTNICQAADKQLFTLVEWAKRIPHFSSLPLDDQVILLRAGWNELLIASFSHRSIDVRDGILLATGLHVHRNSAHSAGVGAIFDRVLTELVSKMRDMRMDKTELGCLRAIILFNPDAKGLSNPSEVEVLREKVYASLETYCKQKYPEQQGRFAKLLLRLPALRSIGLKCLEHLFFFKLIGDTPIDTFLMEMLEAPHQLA
Method in brief: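 Chimeric receptor-Gal4 activity was assessed in transiently transfected human HepG2 cells after 24 h exposure. Transcripts from GAL4-UAS reporters were quantified by fluorescent RT-PCR and capillary electrophoresis, with DMSO as negative control and baseline.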

[10] = target: human Thyroid Receptor alpha (THRa1), THRA (gene 7067) (UniProt P10827); experiment: ATG_THRa1_TRANS: Attagene TRANS-FACTORIAL HepG2 Assay for human Thyroid Receptor alpha (THRa1) (AID 2283014)
Sequence of human Thyroid Receptor alpha (THRa1), THRA (gene 7067) (P10827 whole entry, looked up, the tested form may be a part): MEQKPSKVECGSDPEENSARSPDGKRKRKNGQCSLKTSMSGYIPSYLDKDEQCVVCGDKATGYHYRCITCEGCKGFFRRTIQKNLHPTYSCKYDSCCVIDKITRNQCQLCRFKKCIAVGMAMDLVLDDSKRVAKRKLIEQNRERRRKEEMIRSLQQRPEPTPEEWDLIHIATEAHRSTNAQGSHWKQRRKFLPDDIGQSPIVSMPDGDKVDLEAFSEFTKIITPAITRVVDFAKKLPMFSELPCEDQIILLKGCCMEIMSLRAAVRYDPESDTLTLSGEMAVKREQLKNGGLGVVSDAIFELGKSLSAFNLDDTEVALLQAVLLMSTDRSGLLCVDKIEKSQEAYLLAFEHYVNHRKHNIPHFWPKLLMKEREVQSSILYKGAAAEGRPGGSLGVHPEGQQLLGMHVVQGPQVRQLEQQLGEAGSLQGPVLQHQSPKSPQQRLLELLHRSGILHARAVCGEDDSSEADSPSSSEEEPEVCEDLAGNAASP
Method in brief: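 Measured here is mRNA from a GAL4-UAS reporter in transfected HepG2 cells carrying a Gal4-fused receptor, 24 h post-dose. DMSO served as negative control and baseline.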

[11] = read-out: E-selectin (Homo sapiens) (UniProt P16581); experiment: BSK_3C_Eselectin: BioMAP Diversity Plus: 3C Assay for Eselectin Biomarker Activity (AID 2283015; active = hit-call score of the fitted dose curve at least 0.9, where 1 is the maximum; inactive = score below 0.9); settings: primary human endothelial cells (HUVEC); actives raise or lower the signal
Method in brief: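 Endpoint derived by bidirectional fitting against DMSO vehicle; signal is ELISA-detected E-selectin from primary HUVEC at 24 h post-dosing, with parallel SRB staining (0.1% SRB, 560 nm) flagging cytotoxicity.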

[12] = read-out: Interleukin-1 alpha (IL1a), IL1A (gene 3552); experiment: BSK_BE3C_IL1a: BioMAP Diversity Plus: BE3C Assay for Interleukin-1 alpha (IL1a) Biomarker Activity (AID 2283016; active = hit-call score of the fitted dose curve at least 0.9, where 1 is the maximum; inactive = score below 0.9); settings: primary human bronchial epithelial cells; actives raise or lower the signal
Method in brief: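 Signal from IL-1a ELISA, taken 24 h after chemical dosing of human bronchial epithelial cells, is compared with DMSO as baseline using bidirectional curve fitting.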

[13] = read-out: Monocyte Chemoattractant Protein-1 (MCP1), CCL2 (gene 6347); experiment: BSK_4H_MCP1: BioMAP Diversity Plus: 4H Assay for Monocyte Chemoattractant Protein-1 (MCP1) Biomarker Activity (AID 2283018; active = hit-call score of the fitted dose curve at least 0.9, where 1 is the maximum; inactive = score below 0.9); settings: primary human endothelial cells (HUVEC); actives raise or lower the signal
Method in brief: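 Endothelial cells from umbilical vein were treated with test chemical, then after 24 h MCP-1 levels were quantified by ELISA; endpoint values came from bidirectional fitting with DMSO as baseline of activity.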

[14] = read-out: Human Leukocyte Antigen - DR isotype (HLADR), HLA-DRA (gene 3122); experiment: BSK_3C_HLADR: BioMAP Diversity Plus: 3C Assay for Human Leukocyte Antigen - DR isotype (HLADR) Biomarker Activity (AID 2283019; active = hit-call score of the fitted dose curve at least 0.9, where 1 is the maximum; inactive = score below 0.9); settings: primary human endothelial cells (HUVEC); actives raise or lower the signal
Method in brief: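 Compound added to primary HUVEC cultures, 24 h incubation, then HLA-DR determined by ELISA; endpoint derived by bidirectional fitting relative to DMSO negative control.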

[15] = target: human Peroxisome Proliferator-activated Receptor alpha (PPARa), PPARA (gene 5465) (UniProt Q07869); experiment: ATG_PPARa_TRANS: Attagene TRANS-FACTORIAL HepG2 Assay for human Peroxisome Proliferator-activated Receptor alpha (PPARa) (AID 2283001);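 for AC50: potency for gain of reporter signal over DMSO so agonist or activator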
Sequence of human Peroxisome Proliferator-activated Receptor alpha (PPARa), PPARA (gene 5465) (Q07869 whole entry, looked up, the tested form may be a part): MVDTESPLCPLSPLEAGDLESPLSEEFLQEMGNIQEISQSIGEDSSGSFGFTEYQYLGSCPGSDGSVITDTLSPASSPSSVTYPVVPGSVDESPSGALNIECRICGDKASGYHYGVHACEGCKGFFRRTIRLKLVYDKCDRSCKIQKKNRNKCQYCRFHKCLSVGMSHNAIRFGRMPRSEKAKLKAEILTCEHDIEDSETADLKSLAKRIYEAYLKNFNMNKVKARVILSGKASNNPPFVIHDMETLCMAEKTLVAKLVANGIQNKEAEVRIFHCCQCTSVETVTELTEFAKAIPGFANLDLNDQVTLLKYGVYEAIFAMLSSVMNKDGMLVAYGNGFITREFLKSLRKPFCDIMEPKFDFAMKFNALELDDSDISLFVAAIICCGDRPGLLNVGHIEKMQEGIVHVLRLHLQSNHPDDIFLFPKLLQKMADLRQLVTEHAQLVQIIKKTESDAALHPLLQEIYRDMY
Method in brief: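 Reporter transcripts quantified by RT-PCR plus capillary electrophoresis after 24 h treatment, fitted upward relative to DMSO. Cells: human HepG2 transiently carrying multiple GAL4-UAS reporter units driven by NR-Gal4 chimeras.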

[16] = target: human Retinoic Acid Receptor beta (RARb), RARB (gene 5915) (UniProt P10826); experiment: ATG_RARb_TRANS: Attagene TRANS-FACTORIAL HepG2 Assay for human Retinoic Acid Receptor beta (AID 2283004)
Sequence of human Retinoic Acid Receptor beta (RARb), RARB (gene 5915) (P10826 whole entry, looked up, the tested form may be a part): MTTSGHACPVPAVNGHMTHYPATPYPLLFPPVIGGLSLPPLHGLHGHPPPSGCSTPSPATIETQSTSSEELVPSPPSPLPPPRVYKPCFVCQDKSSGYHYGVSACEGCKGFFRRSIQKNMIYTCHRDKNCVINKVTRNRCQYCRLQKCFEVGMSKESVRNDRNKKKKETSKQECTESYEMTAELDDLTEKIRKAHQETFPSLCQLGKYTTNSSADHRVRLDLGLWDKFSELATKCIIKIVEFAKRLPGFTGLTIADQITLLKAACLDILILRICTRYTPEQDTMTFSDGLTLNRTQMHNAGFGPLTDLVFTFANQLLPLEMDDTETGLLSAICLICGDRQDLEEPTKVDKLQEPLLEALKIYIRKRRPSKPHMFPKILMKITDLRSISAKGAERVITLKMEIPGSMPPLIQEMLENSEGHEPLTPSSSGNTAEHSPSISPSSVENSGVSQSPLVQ
Method in brief: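 Fluorescent capillary-electrophoresis detection of GAL4-UAS reporter mRNA defines the endpoint, with induction over DMSO-treated wells scored as activity. Transiently transfected human hepatoma HepG2 cells expressing exogenous NR–Gal4 proteins are exposed to test chemicals for 24 h.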

[17] = target: Nuclear receptor subfamily 1 group I member 2 (Homo sapiens) (UniProt O75469); experiment: ATG_PXR_TRANS: Attagene TRANS-FACTORIAL HepG2 Assay for human Pregnane X Receptor (PXR) (AID 2283008)
Sequence of Nuclear receptor subfamily 1 group I member 2 (Homo sapiens) (O75469 whole entry, looked up, the tested form may be a part): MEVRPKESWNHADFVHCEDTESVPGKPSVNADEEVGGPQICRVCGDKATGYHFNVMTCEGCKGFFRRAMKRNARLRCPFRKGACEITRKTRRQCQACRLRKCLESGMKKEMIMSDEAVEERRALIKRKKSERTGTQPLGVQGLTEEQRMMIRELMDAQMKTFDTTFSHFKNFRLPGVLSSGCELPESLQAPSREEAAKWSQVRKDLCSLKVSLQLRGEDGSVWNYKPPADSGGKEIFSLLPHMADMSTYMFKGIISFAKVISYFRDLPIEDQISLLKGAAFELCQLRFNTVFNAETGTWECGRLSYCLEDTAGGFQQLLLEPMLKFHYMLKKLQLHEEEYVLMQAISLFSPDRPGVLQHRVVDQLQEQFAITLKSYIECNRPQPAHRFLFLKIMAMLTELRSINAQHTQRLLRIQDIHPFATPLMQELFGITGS
Method in brief: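 HepG2 transfected (FuGene 6) with GAL4-UAS reporter units + PXR-Gal4 chimera; dosed 24 h. Total RNA → oligo(dT) RT → PCR → 6-FAM primer extension → HpaI cut → CE. Gain-of-signal vs DMSO.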

[18] = target: human RAR-related Orphan Receptor gamma (RORg), RORC (gene 6097) (UniProt P51449); experiment: ATG_RORg_TRANS: Attagene TRANS-FACTORIAL HepG2 Assay for human RAR-related Orphan Receptor gamma (RORg) (AID 2283011)
Method in brief: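 Chimeric RORg-Gal4 transactivation in transfected HepG2; 24 h exposure; RT-PCR/capillary electrophoresis readout of reporter mRNA, DMSO baseline.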

[19] = target: Retinoic acid receptor RXR-alpha (Homo sapiens) (UniProt P19793); experiment: ATG_RXRa_TRANS: Attagene TRANS-FACTORIAL HepG2 Assay for human Retinoid X Receptor alpha (RXRa) (AID 2283012)
Method in brief: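 Measures exogenous chimeric NR-GAL4 activity in transfected HepG2 liver cells after 24 h of dosing. Induced reporter mRNA was detected by RT-PCR with capillary electrophoresis, and gain of signal was analysed against DMSO.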

[20] = read-out: Monocyte Chemoattractant Protein-1 (MCP1), CCL2 (gene 6347); experiment: BSK_3C_MCP1: BioMAP Diversity Plus: 3C Assay for Monocyte Chemoattractant Protein-1 (MCP1) Biomarker Activity (AID 2283017; active = hit-call score of the fitted dose curve at least 0.9, where 1 is the maximum; inactive = score below 0.9); settings: primary human endothelial cells (HUVEC); actives raise or lower the signal
Method in brief: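 Using human vascular primary endothelium, researchers measured MCP-1 by ELISA 24 h after treatment, with DMSO serving as negative control for bidirectional fitting.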

Measured: AC50

Sequence of E-selectin (Homo sapiens) (P16581 whole entry, looked up): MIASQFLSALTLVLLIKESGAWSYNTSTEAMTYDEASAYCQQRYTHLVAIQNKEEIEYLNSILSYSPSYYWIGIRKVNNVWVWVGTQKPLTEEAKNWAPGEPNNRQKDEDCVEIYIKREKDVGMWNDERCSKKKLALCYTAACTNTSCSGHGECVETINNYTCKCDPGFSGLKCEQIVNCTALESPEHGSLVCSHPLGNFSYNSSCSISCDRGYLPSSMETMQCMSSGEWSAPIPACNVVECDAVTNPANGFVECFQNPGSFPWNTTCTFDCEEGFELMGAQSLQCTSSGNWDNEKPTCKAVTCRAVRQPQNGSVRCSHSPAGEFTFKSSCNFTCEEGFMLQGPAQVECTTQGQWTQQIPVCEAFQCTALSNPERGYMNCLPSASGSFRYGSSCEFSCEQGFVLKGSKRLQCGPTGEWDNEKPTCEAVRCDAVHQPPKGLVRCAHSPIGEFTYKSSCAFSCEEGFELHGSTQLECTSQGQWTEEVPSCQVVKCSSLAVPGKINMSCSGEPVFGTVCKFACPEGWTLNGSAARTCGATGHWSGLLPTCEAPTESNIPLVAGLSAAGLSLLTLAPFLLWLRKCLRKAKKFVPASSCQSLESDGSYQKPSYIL

CCc1cccc(C)c1N(C(=O)CS(=O)(=O)O)C(C)COC (stereo not drawn)
not listed: [15] | [16] | [17] | [18] | [19] | [20]
inactive: all other assays above

CCOC(=O)/C=C\C(=O)OCC
active: [15] 49.6 µM | [6] 9.4 µM | [14] 32.5 µM
not listed: [9] | [10] | [13] | [20]
inactive: all other assays above

Fc1ccc(Br)cc1
active: [9] 156 µM
not listed: [2] | [6] | [8] | [10] | [13] | [17] | [20]
inactive: all other assays above

C=CC(=O)OCCCCCCOC(=O)C=C
inactive: [15] | [2] | [19] | [9] | [10]
active: [1] 12.4 µM | [3] 29.3 µM | [5] 8.97 µM | [6] 6.09 µM | [17] 26.5 µM | [11] 6.59 µM | [12] 10 µM | [14] 4.69 µM

C=CC(=O)OCC(C)OCC(C)OCC(C)OC(=O)C=C (stereo not drawn)
inactive: [2] | [7] | [8] | [18] | [19] | [10]
active: [1] 8.38 µM | [3] 28.2 µM | [5] 9.51 µM | [6] 10.3 µM | [17] 9.63 µM | [11] 11 µM | [12] 21.5 µM | [20] 28.9 µM | [14] 8.55 µM

c1ccc(Nc2cccc3ccccc23)cc1
active: [1] 32.8 µM and 18 µM | [15] 9.04 µM | [3] 32.6 µM | [5] 27 µM and 30.4 µM | [6] 18.3 µM | [17] 12.6 µM | [19] 43.4 µM | [9] 11.9 µM | [11] 31.5 µM and 31.6 µM | [12] 23.8 µM and 28.6 µM | [20] 33.1 µM and 33.6 µM | [14] 38.7 µM and 29.6 µM
inactive: [3] | [16] | [10]

C=C(C)C(=O)OCCCCCCCCCCCC
active: [6] 122 µM | [9] 67.8 µM
not listed: [4] | [7] | [10] | [13] | [16] | [20]
inactive: all other assays above

CCC1(C)C(=O)N(Cl)C(=O)N1Cl (stereo not drawn)
not listed: [4] | [7] | [10] | [13] | [16] | [18] | [19]
inactive: all other assays above
